Assay outcomes: PubChem, National Center for Advancing Translational Sciences (NCATS)
Rows were chosen to be rich in hits. Some 7.7% of all compounds tested hit in one or more screens of this group.
FMDV antiviral: High Throughput Screening for Foot and Mouth Disease Virus Antivirals; AID 1159524, 2015; 410,000 compounds, 1.2% hits; Potency, µM (top dose mostly 57.9 µM), for inactives: top-dose activity change, negative = inhibition, hits mostly inhibitors; FMDV antiviral cell-based qHTS; calls by dose curve; tested in HEK293T cells; note: read-out not given here; potency is the fitted concentration of half-maximal effect; nearly all actives have a fitted effect of over 45% in size
FBPA Giardia inh: qHTS Assay for Inhibitors of Fructose-1,6-bisphosphate Aldolase from Giardia Lamblia | purified Giardia FBPA | Potency, µM (highest dose often 59.6 µM), for the others: at the top dose activity, negative = inhibition, hits mostly inhibitors | 290,000 compounds, 0.71% hits; note: potency is the fitted concentration of half-maximal effect; nearly all actives have a fitted effect of over 55% in size
Target sequence (A8B2U2 whole entry, looked up): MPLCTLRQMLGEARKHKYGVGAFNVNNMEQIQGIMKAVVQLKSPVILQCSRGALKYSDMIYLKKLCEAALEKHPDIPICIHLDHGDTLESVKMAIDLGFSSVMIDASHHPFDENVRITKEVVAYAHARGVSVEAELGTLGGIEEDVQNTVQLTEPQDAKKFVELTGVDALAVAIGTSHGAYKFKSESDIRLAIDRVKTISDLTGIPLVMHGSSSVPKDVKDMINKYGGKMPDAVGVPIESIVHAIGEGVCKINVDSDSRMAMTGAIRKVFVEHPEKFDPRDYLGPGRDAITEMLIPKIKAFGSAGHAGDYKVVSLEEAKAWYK
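40 nM FBPA preincubated 10 min at RT with compound (up to 57.5 uM final), then substrate plus GAPDH/TPI/NAD/arsenate coupling and diaphorase/resazurin added. Fluorescence read after 20 min at RT, 525/598 nm.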
HCMV inh: qHTS Assay for inhibitors of the human cytomegalovirus (HCMV); 410,000 compounds, 4.5% hits; activity change, negative = inhibition, % at 57.5 µM; HFF cells, HCMV-luciferase reporter, 72 h; active compounds read low; in the data active = activity change below about -60%; inconclusive = no clear call, values can overlap the other calls; inactive = above about -39%
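Human foreskin fibroblasts infected with luciferase-reporter HCMV at MOI 1 PFU/cell, compounds at two doses. Luciferase measured 72 h post infection; normalized to buffer-only basal and Salinomycin (10uM) controls.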
Tb PYK inh: qHTS of Trypanosoma Brucei Inhibitors. pyruvate kinase (Trypanosoma brucei), Q57TT1. TbPYK enzyme, Kinase-Glo Plus ATP luminescence, 45 min. Potency, µM (titrated, usually from 76.8 µM), without a hit: top-dose activity, negative = inhibition, most hits filed as inhibitors. 410,000 compounds, 0.12% hits; note: potency is the fitted concentration of half-maximal effect; nearly all actives have a fitted effect of over 50% in size
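Enzyme and substrate buffer are dispensed first and compound is pin-transferred. ADP at 130 uM final then starts the reaction, which runs 45 min at room temperature. Detection reagent is added for 10 min before luminescence is imaged.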
RE007 growth inh: qHTS Assay for Inhibitors of the HIV-1 protein Vpr; AID 651644, 2012; Potency, µM (highest dose often 92.2 µM), inactives show top-dose activity change, negative = less growth, usual class: inhibitors; S. pombe RE007 Vpr strain, BacTiter-Glo ATP luminescence, 24 h; 360,000 compounds, 0.21% hits; active = well fitted falling curve with a large enough effect; inconclusive = small, poorly fitted or top-dose-only effect; inactive = no such curve, though single readings can be large or run the other way; note: potency is the fitted concentration of half-maximal effect; nearly all actives have a fitted effect of over 50% in size
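Fission yeast RE007 carrying one integrated HIV-1 vpr copy, seeded at OD 0.01 in PMG+AL medium with 23 nL pinned compound. Grown 24 h at 30 degrees; viability read by BacTiter-Glo luminescence after 5 min.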
Sm TGR inh: qHTS Assay for the Inhibitors of Schistosoma Mansoni Peroxiredoxins | Schistosoma mansoni thioredoxin glutathione reductase (TGR), Q962Y6 | purified TGR, DTNB reduction, TNB absorbance 405 nm | Potency, µM (top dose mostly 114 µM), inactives show at the highest dose activity change, negative = inhibition, hits mostly inhibitors | 360,000 compounds, 3% hits | AID 485364, 2010; note: potency is the fitted concentration of half-maximal effect; nearly all actives have a fitted effect of over 60% in size
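First, TGR (20 nM dispensed) and NADPH were mixed with compound. Second, a 15 min room-temperature incubation followed. Third, further NADPH and then DTNB were added to start the reaction. Finally, TNB absorbance was monitored kinetically.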
* = called active by the depositor; ? = inconclusive; nt = no result shown; [ ] = dose if it differs, or a comment. Unless noted, calls come from the whole dose curve; as a rule, active = well fitted curve in the direction sought with a large enough effect; inconclusive = small, poorly fitted or top-dose-only effect, or another doubt; inactive = no such curve, though single readings can be large; an effect the other way counts as inactive or inconclusive. % is set by controls: 0 for no effect and ±100 for the full control effect.

SMILES	FMDV antiviral	FBPA Giardia inh	HCMV inh	Tb PYK inh	RE007 growth inh	Sm TGR inh
CCCn1nc([N+](=O)[O-])c(C(C#N)c2nc3ccccc3s2)c(Cl)c1=O (stereo not given)	?	-0.2%	-90.3*	-32.2%	10.4%	1.26µM*
CC(=O)Nc1nonc1-c1nnc(SCC(=O)Nc2cc(Cl)ccc2C)n1C	-1.8%	nt	-13.4	-1.6%	nt	2.2%
O=C1c2ccccc2C(=O)C12OC2c1ccc(Cl)cc1Cl (stereo not given)	28.2µM*	-7.5%	-9.2	-9.0%	9.1%	-15.0%
Cc1ccccc1-c1nc(SCC(=O)NCc2ccco2)c2c(=O)n(C)c(=O)n(C)c2n1	0.0%	nt	-22.0	13.9%	nt	-14.1%
Cc1ccc(C)c(N2CCN(C(=O)c3cc(S(=O)(=O)N4CCCCCC4)cn3C)CC2)c1	0.0%	nt	2.4	2.6%	nt	-1.2%
N#CC1c2ccccc2C=CN1C(=O)c1ccc(N(CCCl)CCCl)cc1 (stereo not given)	-9.2%	nt	-39.8	-6.8%	1.5%	nt
OC[C@@H]1CN(Cc2ccc(-c3ccccc3)cc2)C[C@H](n2cnc3c(NCc4ccco4)ncnc32)O1	31.6µM*	nt	-89.6*	-4.5%	0.7%	nt
O=C(c1ccccc1)c1ccc2nc(N3CCN(c4ccc(F)cc4)CC3)c3nncn3c2c1	-15.4%	nt	-66.7*	0.9%	nt	-2.4%
COc1ccccc1CCNC(=O)c1cccn1-c1nnc(N2CCCC2)s1	21.2%	nt	0.0	2.3%[15.4 µM]	nt	5.1%
COc1ccc(C(=O)c2cc([N+](=O)[O-])ccc2N2CCOCC2)cc1	-11.6%	4.1%	-99.1*	-4.6%	-7.3%	-5.0%
CCc1ccc(NC(=O)C2CCCN2S(=O)(=O)c2cccc3nsnc23)cc1 (stereo not given)	-22.4%	nt	13.6	1.2%	nt	-2.9%
O=C(c1ccc(Cl)c(Cl)c1)N1CCN(c2ccccn2)CC1	-20.6%	1.9%	-15.9	2.9%	-6.5%	0.0%
O=C(c1ccccc1)C1OC1C(=O)c1ccccc1 (stereo not given)	-8.8%	nt	-11.1	0.3%	-25.8%	nt
N#Cc1ccc(CSc2nnc(-c3cccc(S(=O)(=O)N4CCCCC4)c3)o2)cc1	-28.3%	-8.6%	-66.4*	-2.6%	-2.8%	-9.1%
Cc1ccnc(NC(c2cccc(O)c2)c2ccc3ccc(C)nc3c2O)c1 (stereo not given)	-17.0%	nt	8.5	14.4%	nt	1.58µM*
COc1ccccc1NC(=O)COc1ccccc1C(=O)Nc1ccccc1	-21.9%	-6.7%	-92.9*	1.7%	-1.3%	15.1%
O=C(Nc1ccc(-c2csc(Nc3ccccc3)n2)cc1)c1cc([N+](=O)[O-])cc(C(F)(F)F)c1	25.1µM*	-7.1%	-74.1*	1.3%	26.4%	4.4%
CCN1C(=O)CC(Sc2ccccc2C(=O)O)C1=O (stereo not given)	-5.8%	2.5%	-17.3	-14.2%	4.7%	?
COC(=O)c1ccccc1SC1CC(=O)N(c2ccccc2)C1=O (stereo not given)	0.0%	1.5%	-8.9	-0.3%	-8.4%	50.1µM*
COc1ccc(OC)c2c1C(=O)c1ccccc1C2=O	-3.3%	?	18.9	0.5%	-8.4%	-1.6%
CC1(C)Cc2c(C#N)c(NCC3CCCO3)nc(-c3ccco3)c2CO1 (stereo not given)	-23.1%	-21.1%	-2.4	?	-5.2%	4.47µM*
CCC(C)n1c(=O)c2sccc2n2c(CCCC(=O)N3CCC(C(N)=O)CC3)nnc12 (stereo not given)	-6.5%	nt	0.0	5.0%	14.9%	7.08µM*
CCOC(=O)NC1(NCC(C)C)Oc2ccccc2O1	-10.9%	?	-5.4	-13.9%	-1.4%	22.4µM*
CCn1c(-c2ccccc2F)nc2cc(NC(C)=O)cc(C(=O)N(C)Cc3ccccn3)c21	-12.2%	nt	nt	nt	nt	nt
Oc1c(Br)cc(Br)cc1-c1nc2ccccc2s1	-4.2%	nt	29.1	-5.8%	nt	44.7µM*
SMILES	FMDV antiviral	FBPA Giardia inh	HCMV inh	Tb PYK inh	RE007 growth inh	Sm TGR inh
COc1cc(CN2CCNC(=O)C2CC(=O)N2CCCN(C(C)=O)CC2)cc(OC)c1 (stereo not given)	-5.0%	nt	nt	1.9%	0.9%	31.6µM*
Cc1cc[n+](CC(=O)c2ccccc2)c2ccccc12	-7.7%	3.5%	-14.1	-6.5%	3.4%	-10.1%[57.1 µM]
CC1=CC(C)(C)N2C(=O)C(=Nc3ccc(O)cc3)c3cccc1c32	-14.6%	12.6µM*	?	-13.9%	-16.5%	10µM*
COc1cc(C2c3cc4c(cc3OC(NCCc3ccccc3)C2C)OCO4)cc(OC)c1OC (stereo not given)	-12.8%	nt	-82.0*	-8.2%	-8.2%	nt
Cc1ccc(C(C)NC(=S)NCc2ccc(F)cc2)cc1C (stereo not given)	2.1%	-1.0%	-82.4*	-8.4%	0.3%	1.8%
CCC(=O)N1CCc2cc(S(=O)(=O)NCCC(=O)Nc3cccc(SC)c3)ccc21	-18.5%	nt	-25.5	3.0%	nt	-2.9%
Cc1cc(-c2ccc(C)c(S(=O)(=O)NCCc3ccco3)c2)on1	43.3%	nt	1.9	-0.3%	1.8%	-35.9%
CCC(C)NC(=O)c1ccc(NC(=O)C2=C(C)OCCS2)cc1 (stereo not given)	5.5%	15.6%	-61.5*	-2.8%	-6.0%	32.2%
N#CC1c2ccccc2C=CN1C(=O)N(c1ccccc1)c1ccccc1 (stereo not given)	31.6µM*	nt	-15.2	-4.2%	-18.7%	nt
C=C1CC(COc2ccc3c(C)c(Cl)c(=O)oc3c2)(c2ccccc2)OC1=O (stereo not given)	22.4µM*	nt	-98.3*	-1.0%	1.6%	nt
CCC(=O)N1CCc2cc(S(=O)(=O)NC(CC(C)C)C(=O)NCCc3ccccc3)ccc21 (stereo not given)	5.0%	nt	0.4	3.1%	nt	6.4%
CCOC(=O)C(=O)Nc1nccs1	-8.5%	-16.3%	?	4.4%	14.3%	nt
COc1ccc(C(NC(C)=O)c2ccc3cccnc3c2O)c(OC)c1 (stereo not given)	0.0%	?	nt	-8.1%	-6.1%	-6.1%
Cc1occc1C(=O)Nc1cccc(-c2nc(CNC(=O)c3cc(-c4ccccc4)n[nH]3)c(C)o2)c1	-0.6%	nt	nt	nt	nt	nt
CN(C=C1C(=O)CC(C)(C)CC1=O)CCN1CCNCC1	-1.9%	-1.7%	22.5	-18.3%	20.9%	22.4µM*
O=C(Cn1ncc(Cl)c(Cl)c1=O)Nc1ccc2c(c1)OCO2	35.5µM*	nt	-101.9*	3.6%	-10.1%	44.7µM*
CCOC(=O)/C=C/C(=O)OCC(=O)Nc1ccc(Cl)cc1Cl	-19.1%	-0.4%	43.9	-0.7%	-6.0%	11.2µM*
